Measured values as given in PubChem BioAssay (NCI).
This is part of a sample that, as a whole, favours compounds with a hit. Of some 79,000 tested, about 15% had one in any assay. Values without a mark were called inactive. The source made the active and inactive calls. Rule as the data show it: active = growth inhibition above about 70%; inactive = the rest.

Legend:
[1] = NCI Yeast Anticancer Drug Screen. Data for the rad50 strain (AID 155);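 also: 0% = growth of vehicle-only cultures of the same strain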; conditions: S. cerevisiae rad50 strain growth inhibition, hits give high values
Summary of the method: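 DNA repair mutant yeast, compound exposure, growth read-out; inhibition is taken relative to vehicle.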

[2] = NCI Yeast Anticancer Drug Screen. Data for the mec2-1 strain (AID 157); conditions: S. cerevisiae mec2-1 strain, hits give high values
Summary of the method: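 Mutant yeast (mec2-1) grown with compound; growth inhibition relative to vehicle control reported.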

[3] = NCI Yeast Anticancer Drug Screen. Data for the sgs1 mgt1 strain (AID 161);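 also: 0% = growth of cultures given vehicle only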; conditions: S. cerevisiae sgs1 mgt1 strain, hits give high values
Summary of the method: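 Percent growth inhibition was derived by comparing compound-exposed mutant yeast with vehicle-exposed cultures. The strain carries alterations in DNA damage repair.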

[4] = NCI Yeast Anticancer Drug Screen. Data for the cln2 rad14 strain (AID 165);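 also: 0% = growth equal to vehicle treated cultures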; conditions: S. cerevisiae cln2 rad14 strain, hits give high values
Summary of the method: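 Readout is yeast growth inhibition versus vehicle-treated controls, using a strain with cln2 and rad14 alterations exposed to compound.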

[5] = NCI Yeast Anticancer Drug Screen. Data for the bub3 strain (AID 167); conditions: S. cerevisiae bub3 mutant strain, hits give high values
Summary of the method: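 In this screen, a yeast mutant lacking normal mitotic checkpoint function is challenged with compound. Relative growth versus vehicle gives the inhibition value.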

[6] = NCI Yeast Anticancer Drug Screen. Data for the mlh1 rad18 strain (AID 175); conditions: S. cerevisiae mlh1 rad18 strain growth inhibition, hits give high values
Summary of the method: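 Genetically defined yeast (DNA repair-deficient) exposed to compounds; growth inhibition determined relative to vehicle.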

[7] = at 5.0 µM (retest, dose inferred, filed as 0.5)
[8] = at 50.0 µM (retest, dose inferred, filed as 5.0)

Structure (SMILES)	growth inhibition [1, 7]	growth inhibition [1, 8]	growth inhibition ([1]; at 50.0 µM)	growth inhibition [2, 7]	growth inhibition [2, 8]	growth inhibition ([2]; at 50.0 µM)	growth inhibition [3, 7]	growth inhibition [3, 8]	growth inhibition ([3]; at 50.0 µM)	growth inhibition [4, 7]	growth inhibition [4, 8]	growth inhibition ([4]; at 50.0 µM)	growth inhibition [5, 7]	growth inhibition [5, 8]	growth inhibition ([5]; at 50.0 µM)	growth inhibition [6, 7]	growth inhibition [6, 8]	growth inhibition ([6]; at 50.0 µM)
CCC(N)C(O)C(C)C (configuration not stated)	-1%	10%	71.7% (active)	-1%	1%	2.6%	-3%	2%	14.3%	-2%	-2%	-10.6%	3%	17%	13.2%	-1%	3%	10.6%
C/C(=N\NC(=S)N/N=C(\C)c1ccccn1)c1ccccn1	93% (active)	99% (active)	88.2% (active)	90% (active)	99% (active)	91.5% (active)	88% (active)	99% (active)	84.7% (active)	93% (active)	98% (active)	88.2% (active)	95% (active)	99% (active)	87.9% (active)	93% (active)	99% (active)	83% (active)
N=c1ccc2c(c1)[nH]c1c3ccccc3[nH]c3cccc2c31	81% (active)	98% (active)	81.8% (active)	27%	98% (active)	84% (active)	23%	98% (active)	89.1% (active)	21%	98% (active)	90% (active)	18%	98% (active)	88.3% (active)	33%	97% (active)	87% (active)
CCN1C(/C=C/c2ccc(O)c3ncccc23)CCC2CC(C)CCC21 (configuration not stated)	20%	94% (active)	95.3% (active)	12%	97% (active)	95.5% (active)	62%	96% (active)	95.5% (active)	10%	90% (active)	88.9% (active)	30%	94% (active)	94% (active)	41%	94% (active)	94.3% (active)
